CHRM1 antagonist: blocks human M1 muscarinic receptor | inhibition, % at 3 µM | CHO-K1 hM1, Fluo-8 calcium fluorescence, ACh EC80 antagonist | actives 1.3% (n = 360,000) | P11229;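 active = percent inhibition above its own plate's cutoff, namely the mean of that plate's compound wells plus 3 SD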;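 note: peak over basal fluorescence ratio during 140 s after agonist addition; 0% = ACh EC80 plus DMSO and 100% = DMSO alone without agonist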
Target sequence (P11229 whole entry, looked up): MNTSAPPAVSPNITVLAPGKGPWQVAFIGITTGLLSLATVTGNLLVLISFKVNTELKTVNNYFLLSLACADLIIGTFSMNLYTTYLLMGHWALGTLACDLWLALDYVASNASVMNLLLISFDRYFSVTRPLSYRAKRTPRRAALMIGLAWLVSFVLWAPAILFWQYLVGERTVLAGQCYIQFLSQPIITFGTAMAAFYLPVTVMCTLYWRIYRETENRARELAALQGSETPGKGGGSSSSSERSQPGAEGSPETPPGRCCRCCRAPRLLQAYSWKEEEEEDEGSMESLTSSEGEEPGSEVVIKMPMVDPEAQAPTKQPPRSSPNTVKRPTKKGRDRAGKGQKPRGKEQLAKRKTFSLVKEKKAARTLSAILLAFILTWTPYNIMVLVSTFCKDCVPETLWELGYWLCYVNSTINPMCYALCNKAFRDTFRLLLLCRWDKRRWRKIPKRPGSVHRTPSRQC
M1 PAM: potentiates human M1 receptor response to acetylcholine; P11229; CHO-K1 hM1, Fluo-8 calcium fluorescence, ACh EC20; 0% = ACh EC20, 100% = maximal ACh; activation, % at 3 µM; actives 0.088% (n = 360,000); AID 588819; in the data active = activation above about 19%, passing the limit was not always enough
CHRM1 agonist: agonists of human M1 muscarinic receptor; P11229; CHO-K1 hM1, Fluo-8 calcium fluorescence, agonist mode; 0% DMSO, 100% acetylcholine EC100; activation, % at 3 µM; actives 0.33% (n = 360,000); AID 588814;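 active = activation above the run's mean compound activation plus 3 SD, cut at about 16% in these data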;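 note: peak over basal fluorescence ratio within a 140 s kinetic read after compound addition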
M1 ag parental: nonselective activator or artifact in parental CHO-K1 cells; Fluo-8 calcium fluorescence; scaled to maximal ATP response, vehicle zero; activation, % at 3 µM; actives 0.48% (n = 360,000); AID 602248; in the data active = activation above about 15%;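 note: untransfected CHO-K1 host cells lacking M1 receptor as counterscreen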
CHO-K1 Ca antag: counter-screen for M1 antagonists: effect in parental CHO-K1 cells | ATP-induced calcium, Fluo-8 fluorescence | inhibition, % at 3 µM | actives 0.6% (n = 360,000);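 active = inhibition above a per-plate cutoff, the plate's mean sample inhibition plus 3 SD, cut at about 24% in these data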;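 note: 0% = DMSO plus EC80 ATP and 100% = DMSO alone without ATP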
CHO-K1 Ca PAM: M1 PAM counterscreen hit in parental CHO-K1 cells; ATP EC20, Fluo-8 calcium fluorescence; 0% at ATP EC20, 100% at ATP max; activation, % at 3 µM; actives 0.02% (n = 360,000);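 active = activation above the run cutoff, the mean activation of all test compounds plus 3 SD, cut at about 40% in these data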;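 note: peak over basal fluorescence ratio in a 140 s read after ATP addition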
An asterisk follows results filed as active; . = not tested or not shown. The list is not random: actives were taken first. Their share in the collection is about 2.3%.

SMILES	CHRM1 antagonist	M1 PAM	CHRM1 agonist	M1 ag parental	CHO-K1 Ca antag	CHO-K1 Ca PAM
COc1ccc(N2CCN(C(=O)c3cc4c(s3)-c3ccccc3S(=O)(=O)C4)CC2)cc1	1	-2	0	7	-9	16
O=C(c1cc(Br)ccc1O)N1CCN(S(=O)(=O)Cc2ccccc2)CC1	6	-1	1	3	-2	9
O=C1CNC(=O)/C1=C\N1CCN(C(c2ccccc2)c2ccccc2)CC1	43*	-26	-6	1	-12	25
CCOc1ccccc1N1CCN(CC(O)COC2CCCc3ccccc32)CC1 (stereo not given)	48*	-31	-11	6	-13	-1
CCOCCc1nnc(NC(=O)C2CC(=O)N(c3ccc(OCC)cc3)C2)s1 (stereo not given)	-4	6	-4	0	-12	6
CCc1ccc(NC(=O)CSc2nc3cc(C(=O)OC)ccc3c(=O)n2Cc2ccco2)cc1	-4	5	-3	0	10	-1
O=C(NCC(=O)N1CCN(c2ccccc2)CC1)c1ccc(Cl)cc1	69*	3	-2	0	1	-8
CCN1CCc2nc3ccccc3c(C(=O)Nc3ccc(NC(C)=O)cc3)c2C1	-15	17	-1	3	-9	22
COc1ccc(-c2cc3nc(NCCNC(C)=O)n(C)c(=O)c3s2)c(C)c1	-14	13	-4	1	-8	10
O=[N+]([O-])c1nccn1CC(O)CO (stereo not given)	.	.	.	0	-1	-1
CN1CCC(n2[nH]c(-c3ccccc3)c(Cc3ccccc3)c2=O)CC1	100*	-30	-8	2	-12	9
COc1ccccc1-c1nc(-c2ccc(C)nc2OC)no1	2	1	-1	0	26*	-5
O=C1CN(S(=O)(=O)c2cc(C(F)(F)F)ccc2Cl)CCN1	6	30*	8	0	-12	12
O=C(/C=C/NCc1cccnc1)c1ccc(-c2ccccc2)cc1	-9	2	-2	1	-9	9
Cc1ccc(NC(=O)COc2ccc3c(c2)OCO3)c(Cl)c1	-13	27*	7	1	-12	11
Nc1nc(N2CCN(c3ccccn3)CC2)nc2ccccc12	36*	-29	-9	1	7	-23
CCN(CC)c1ccc2c(c1)OC(N)=C(C#N)C2c1cccnc1 (stereo not given)	-4	-11	22*	17*	-10	19
COc1ccccc1COc1cccn2c(N(C)C(=O)CCC3CCCC3)c(C)nc12	25	-27	-7	4	-1	17
O=C(CCCOc1ccc(Br)cc1)Nc1ccc(S(=O)(=O)N2CCOCC2)cc1	32*	-13	3	13	5	-10
CC(C)c1ccc(OCC(=O)Nc2ccc(S(=O)(=O)Nc3ccccn3)cc2)cc1	-4	5	24*	5	-20	13
Cc1cc(C)c2c(n1)nn1c(N3CCN(c4ccccc4)CC3)cc(C)nc21	19	-6	-6	-1	33*	-10
Cc1cc(C)cc(NC(=O)c2ccc(CSc3nnc(C)s3)cc2)c1	36*	-12	0	4	16	-4
COc1ccc(C(=O)C2CCCN(Cc3cnc(N4CCOCC4)s3)C2)cc1F (stereo not given)	-16	0	0	29*	-5	15
Cc1c(Cc2ccc3c(c2)OCO3)sc(NC(=O)c2cccc3ccccc23)c1C(N)=O	101*	-33	-13	2	2	19
COC(=O)C(CC(=O)c1ccc(C)cc1)n1nc(C)cc1C (stereo not given)	14	-17	-9	16*	0	20
SMILES	CHRM1 antagonist	M1 PAM	CHRM1 agonist	M1 ag parental	CHO-K1 Ca antag	CHO-K1 Ca PAM
O=[N+]([O-])c1ccc(N2CCN(Cc3ccc4c(c3)OCO4)CC2)nc1	-14	1	-4	5	-13	22
CCCN(CCC)S(=O)(=O)c1ccc(C(=O)Nc2nc(-c3ccccc3)c(C(=O)OCC)s2)cc1	-7	4	-5	0	4	-2
COc1cc(C(=O)OCC(=O)Nc2ccc(C)cc2)cc(OC)c1OC	-13	14	-1	1	-4	8
Cc1cccc(Cn2c(N3CCCCC3C)nc3c2c(=O)[nH]c(=O)n3C)c1 (stereo not given)	32*	-28	-10	0	2	3
Cc1cccc(C(=O)NC(C)C(c2cccs2)N2CCOCC2)c1 (stereo not given)	7	-5	0	15*	-3	12
CC(C)(C)NC(=O)NC(=O)COC(=O)c1ccc(OC(F)F)cc1	4	-1	-7	0	28*	-11
c1ccc(-c2csc3ncnc(NCCCN4CCOCC4)c23)cc1	-4	5	-4	3	-3	2
O=c1c2oc3nc4c(cc3c2ncn1CCCc1ccccc1)CCCC4	3	-1	-2	6	1	9
CCOC(=O)C1=C(C)Nc2ccccc2N=C1NC(=O)c1cc(C)on1	21	-4	6	4	1	-8
CC(C)(C)c1ccc(C(=O)N2CCC(=O)N([C@H](COCc3ccccc3)Cc3ccccc3)CC2)cc1	.	.	.	5	6	-6
COC(=O)CCC(=O)Nc1cccc([N+](=O)[O-])c1	0	-1	-5	2	-5	14
CC(C)NS(=O)(=O)c1ccc(OCC(=O)N2CCN(c3ccccc3)CC2)cc1	-12	4	-3	1	-4	7
COc1ccc(C(O)(CCN2CCCCC2)C2CCCCC2)cc1 (stereo not given)	101*	-27	-9	0	3	-4
O=C(Cc1ccsc1)Nc1ccc(S(=O)(=O)C(F)F)cc1	-6	5	3	2	0	8
CN1CCN(c2ccc(NC(=O)COc3ccccc3Cl)cc2)CC1	-35	-2	-6	1	-4	8
C#CCSc1nc(-c2cccs2)ccc1C#N	6	-8	-5	0	-2	5
O=C(Cn1ncc2c([nH]c3ccccc32)c1=O)NCC1CCN(Cc2ccccc2F)CC1	3	1	-5	5	-1	2
CC(OC(=O)Cn1[nH]c(=O)c2ccccc2c1=O)C(=O)Nc1ccc(F)cc1 (stereo not given)	-8	4	-2	2	9	10
COc1ccc(C(=O)CCc2ccccc2)c(O)c1	20	-11	-3	2	29*	-27
COc1ccc(Cc2nnc(NC(=O)c3ccccc3F)s2)cc1OC	-16	13	1	1	-2	10
O=C(C1CC(c2ccc(F)cc2)=NO1)N1CCN(c2ccccc2)CC1 (stereo not given)	47*	-9	-3	0	12	-7
